Bioassay records (PubChem BioAssay)
Rows were chosen to be rich in hits. Some 3.4% of all compounds tested hit in one or more screens of this group.
PAFAH1B2 FP inh = inhibitors of human PAFAH1B2; P68402; recombinant PAFAH1B2, FP-rhodamine activity probe, fluorescence polarization; inhibition, % at 3.39 µM; hit rate 1.2% among 340,000; AID 492953;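 active means inhibition above the mean of all tested compounds plus 3 SD, cut at about 24% in these data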
PP5 inh = inhibitors of human protein phosphatase 5 (PP5). inhibition, % at 6.7 µM. purified PP5c, OMFP substrate fluorescence. P53041. hit rate 0.18% among 320,000;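 active means inhibition above the campaign's mean inhibition across all tested compounds plus 3 SD, cut at about 9.5% in these data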
PAFAH1B3 inh = PAFAH1B3 (human) inhibition | Q15102 | hit rate 0.28% among 340,000 | recombinant PAFAH1B3, FP-rhodamine probe, fluorescence polarization | inhibition, % at 3.39 µM | AID 492972;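 active means inhibition above the screen-wide average of all tested compounds plus 3 SD, cut at about 25% in these data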
Target sequence (Q15102 whole entry, looked up): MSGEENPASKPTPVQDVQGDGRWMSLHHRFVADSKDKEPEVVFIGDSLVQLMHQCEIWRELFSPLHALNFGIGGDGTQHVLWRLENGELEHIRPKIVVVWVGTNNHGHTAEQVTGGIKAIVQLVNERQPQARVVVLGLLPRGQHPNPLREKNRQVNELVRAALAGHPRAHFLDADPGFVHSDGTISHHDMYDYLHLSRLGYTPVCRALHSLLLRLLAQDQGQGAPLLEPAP
pPAFAH inh = pPAFAH (human) enzyme inhibition. recombinant pPAFAH, FP-rhodamine probe fluorescence polarization. inhibition, % at 3.39 µM. hit rate 1.5% among 330,000;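 active means inhibition above the mean inhibition across the screen plus 3 SD, cut at about 25% in these data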;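 further: inhibitors block binding of the rhodamine activity-based probe so polarization drops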
PAFAH2 FP inh = inhibitors of human PAFAH2. recombinant PAFAH2, FP-rhodamine activity probe, fluorescence polarization. inhibition, % at 3.39 µM. Q99487. hit rate 0.99% among 340,000. AID 492956;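 active means inhibition above the mean over all tested compounds plus 3 SD, cut at about 30% in these data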;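 further: inhibitors block probe labeling of enzyme so polarization drops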
PP1 counter = blocks human PP1-alpha phosphatase, a PP5 counter-screen. purified PP1alpha, OMFP fluorescence. inhibition, % at 6.7 µM. hit rate 0.9% among 320,000;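 active means inhibition above the mean inhibition of all tested compounds plus 3 SD, computed separately for each screening campaign, cut at about 15% in these data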
Target sequence (P62136 whole entry, looked up): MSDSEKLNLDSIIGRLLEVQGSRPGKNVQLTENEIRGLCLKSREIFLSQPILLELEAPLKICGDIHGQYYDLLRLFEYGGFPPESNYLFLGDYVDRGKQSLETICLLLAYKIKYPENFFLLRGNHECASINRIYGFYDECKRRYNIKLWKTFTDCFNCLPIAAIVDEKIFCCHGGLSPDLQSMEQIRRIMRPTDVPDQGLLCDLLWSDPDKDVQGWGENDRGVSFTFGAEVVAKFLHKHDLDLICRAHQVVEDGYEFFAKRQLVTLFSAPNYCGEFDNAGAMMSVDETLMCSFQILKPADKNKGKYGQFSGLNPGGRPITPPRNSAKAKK
A number is an active result; – = inactive; · = no result shown.

SMILES	PAFAH1B2 FP inh	PP5 inh	PAFAH1B3 inh	pPAFAH inh	PAFAH2 FP inh	PP1 counter
COC(=O)C1=C(c2ccc(F)cc2OCc2ccccc2)C[C@@H]2CC[C@H]1N2C(=O)NC1Cc2ccccc2C1	–	–	–	–	–	17.4
NP(=O)(OCCCc1ccccc1)Oc1ccccc1 (centres undefined)	62.0	–	–	–	–	–
Cc1cccc(N2C(=O)NC(=O)/C(=C\c3cccn3-c3ccc(Cl)cc3)C2=O)c1	74.3	–	–	–	53.5	–
Cc1ccc(N2C(=O)/C(=C/c3ccc(CN(CCC#N)S(C)(=O)=O)o3)C(=O)NC2=S)cc1C	·	–	·	32.2	·	–
O=C(O)C1(c2ccc(Cl)cc2)CCC1	46.5	–	–	–	–	–
O=C(c1cc2c(s1)CCCCCC2)N1CCC2(CC1)OCCO2	–	–	–	33.3	–	–
CN(c1ccc(OCC(=O)N2CCN(C/C=C/c3ccccc3)CC2)cc1)S(=O)(=O)c1cccs1	–	–	–	–	–	–
Cc1ccc(N2C(=O)NC(=O)/C(=C\c3ccoc3)C2=O)cc1	–	–	–	–	–	–
O=C1CCCN1C(=O)c1cncc(Br)c1	25.8	–	–	–	–	–
CCCCCCCCc1ccc(O)cc1	–	–	–	–	–	–
COC(=O)C1=C(c2cccc(OCc3ccccc3)c2)C[C@@H]2CC[C@H]1N2C(=O)NCc1ccc(OC)c(OC)c1	26.3	–	–	–	–	–
CCCC/C(C)=C/[C@@H](NP(=O)(c1ccccc1)c1ccccc1)c1ccccc1	–	–	–	–	–	15.6
COC(=O)C1=C(c2ccccc2OCc2ccccc2)C[C@@H]2CC[C@H]1N2C(=O)NCc1ccc(C(C)(C)C)cc1	–	–	–	–	–	17.0
CC(=O)NC(Cc1ccc(N(CCCl)CCCl)cc1)C(=O)NC(C(=O)O)C(C)C (centres undefined)	25.1	–	–	–	–	–
Cc1c2cnn(CC(=O)N3CCC4(CC3)OCCO4)c(=O)c2c(C)n1Cc1ccccc1	–	–	–	–	–	–
CCCCC/C=C\C/C=C\C/C=C\C/C=C\CCCC(=O)Nc1ccc(O)cc1	·	–	·	36.4	·	–
COc1ccc(-c2nc3ccccc3c(=O)n2-c2ccc(OC)cc2)cc1	–	–	–	–	–	–
Cc1ccc(/C=C2\C(=O)NC(=S)N(c3cccc(F)c3)C2=O)o1	–	–	–	29.2	–	–
COC(=O)C1=C(c2cccc(OC)c2OC)C[C@@H]2CC[C@H]1N2C(=O)NCc1ccccc1	–	–	–	–	–	–
N#CC(C#N)=NNc1ccc(S(N)(=O)=O)cc1	–	–	32.3	29.6	–	–
CN1C(=O)C(=Cc2ccc(Sc3ccccc3)o2)C(=O)N(C)C1=O	–	–	–	–	–	–
CN1/C(=C\C=C\C2=[N+](C)c3ccc4ccccc4c3C2(C)C)C(C)(C)c2ccccc21	·	12.0	·	–	·	36.3
Cc1nc2c(=O)n(C)c(=O)nc-2n(C)n1	27.7	10.7	66.3	–	54.3	43.5
COC(=O)C1=C(c2ccc(C(C)=O)cc2)C[C@@H]2CC[C@H]1N2C(=O)NCc1ccc(F)cc1	34.2	–	–	–	–	–
CCCNC(=O)c1c(N)n(Cc2ccco2)c2nc3ccccc3nc12	·	–	·	–	·	–
SMILES	PAFAH1B2 FP inh	PP5 inh	PAFAH1B3 inh	pPAFAH inh	PAFAH2 FP inh	PP1 counter
O=c1cccc2n1CC1CC2CN(c2ncnc3c2cnn3-c2ccc(Cl)cc2)C1 (centres undefined)	–	–	–	–	–	–
Cc1cc(C)cc(N2C(=O)NC(=O)/C(=C/c3cccn3-c3ccc(Cl)cc3)C2=O)c1	47.9	–	–	–	42.1	–
Cc1ccc(N2C(=O)NC(=O)/C(=C\C=C\c3ccco3)C2=O)cc1C	–	–	–	–	–	–
CCCN1CCc2cccc3c2[C@H]1Cc1ccc(O)c(O)c1-3	–	–	–	33.7	–	–
CC1CCN(S(=O)(=O)c2ccc(NN=C(C#N)C#N)cc2)CC1	·	–	·	–	·	–
COC(=O)C1=C(c2cc3ccccc3s2)C[C@@H]2CC[C@H]1N2C(=O)NCCCOC(C)C	–	–	–	–	–	–
Cc1ccc(N)cc1N	–	–	–	–	–	–
C[N+]1(C)CCc2cc3c(cc2[C@H]1[C@@H]1OC(=O)c2c1ccc1c2OCO1)OCO3	–	–	–	–	–	–
Nc1c(C(=O)NCC2CCCO2)c2nc3ccccc3nc2n1Cc1ccco1 (centres undefined)	–	–	–	25.3	–	–
Cc1cccc(N2C(=O)/C(=C/c3ccc(CN(CCC#N)S(C)(=O)=O)o3)C(=O)NC2=S)c1	–	–	–	–	–	–
COc1ccc(NC(=O)c2cn(CCC#N)nc2-c2ccc(OC)c(OC)c2)cc1	–	–	–	–	–	–
O=C1NC(=O)C(=Cc2ccc(-c3ccc(F)cc3O)o2)C(=O)N1	31.7	–	–	–	–	–
O=C(Cn1ncc2c3ccccc3n(Cc3ccc(F)cc3)c2c1=O)N1CCC2(CC1)OCCO2	–	–	–	31.5	–	–
COC(=O)C1=C(c2ccc(F)cc2OCc2ccccc2)C[C@@H]2CC[C@H]1N2C(=O)NCc1ccc(F)cc1	–	–	–	–	–	–
CC(C)CN(CC(C)C)c1ccc(C=C2C(=O)NC(=S)NC2=O)cc1[N+](=O)[O-]	34.2	–	–	–	38.4	–
Cn1cc(C(=O)OCC(=O)Nc2ccccc2)c2ccccc21	–	–	–	28.9	84.5	–
COc1ccc2c(c1O)-c1c(OC)c(OC)cc3c1[C@H](C2)N(C)CC3	–	–	–	–	–	–
CCn1nc(-c2ccccc2)nc2c(=O)n(C)c(=O)nc1-2	39.0	–	69.8	–	57.7	38.6
CC(=O)C1(c2ccccc2)CCNCC1	–	–	–	–	–	–
O=P(Oc1ccc(-c2ccccc2)cc1)(N1CC1)N1CC1	–	·	–	·	–	·
O=C1NC(=O)C2(CCN(S(=O)(=O)c3ccccc3)CC2)C(=O)N1	–	·	–	·	–	·
S=P1(Oc2ccccc2)Nc2ccccc2N1	–	·	–	·	–	·
NP(=O)(Oc1ccccc1)Oc1ccccc1	–	·	–	·	–	·
CCOC(=O)C1(CCOc2ccccc2)CCN(Cc2cccc(O)c2)CC1	–	–	–	–	–	–
CC(=NCc1ccco1)c1c(O)n(-c2ccc(Cl)cc2)c(=O)[nH]c1=O	–	–	–	–	–	–
SMILES	PAFAH1B2 FP inh	PP5 inh	PAFAH1B3 inh	pPAFAH inh	PAFAH2 FP inh	PP1 counter
Cn1c(=O)c2c(nc(N/N=C/c3c(O)n(C4CCCCC4)c(=S)[nH]c3=O)n2C)n(C)c1=O	28.5	–	–	–	–	–
O=C1NC(=O)C(=Cc2ccc(Sc3ccccc3)o2)C(=O)N1	29.3	–	–	–	33.1	–
Cc1ccc2c(c1)N(CCC(=O)N1CCC3(CC1)OCCO3)C(=O)C(C)O2 (centres undefined)	–	·	–	·	–	·
Cc1cccc(N2C(=O)NC(=O)/C(=C/c3ccc([N+](=O)[O-])o3)C2=O)c1	·	–	·	25.8	·	–
O=C1NC(=S)N(c2ccc(F)cc2)C(=O)/C1=C\c1ccoc1	–	·	–	·	50.4	·
CC1CCCCC12C(=O)NC(=O)NC2=O (centres undefined)	–	·	–	·	–	·
